From article PMC5540273 (PLoS ONE, 2017) come the findings set out here.

SMILES strings stand for the structures. Values joined by “and” are separate entries in the source; they are usually repeats but may differ in a detail not shown here. Identical values can stand only once. Like-named read-outs stand apart in the source and are kept apart here.

Assay [1] relates to TLK2. To be noted: concentration: 1 μM, replicates: in singlicate, n = 1.
Assay [2] deals with TNIK. To be noted: concentration: 1 μM, replicates: in singlicate, n = 1.
Assay [3] deals with TNK1. Conditions: concentration: 1 μM, replicates: in singlicate; n = 1.
For assay [4], the system named is TNK2. Conditions: concentration: 1 μM, replicates: in singlicate, n = 1.
The subject of assay [5] is TNNI3K. Conditions: concentration: 1 μM, replicates: in singlicate, n = 1.
The test system of assay [6] is T1, TRKA.
T1 construct: gene NTRK1
Conditions: concentration: 1 μM, replicates: in singlicate, n = 1.

The test system of assay [7] is TRKB. Conditions: concentration: 1 μM, replicates: in singlicate, n = 1.
Assay [8] deals with T2, TRKC.
T2 construct: gene NTRK3
To be noted: concentration: 1 μM, replicates: in singlicate, n = 1.

Assay [9] relates to TRPM6. To be noted: concentration: 1 μM, replicates: in singlicate; n = 1.
Assay [10] concerns TSSK1B. Conditions: concentration: 1 μM, replicates: in singlicate, n = 1.
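Note: KINOMEscan kinase panel screen.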

As to `CN1c2ccc(NCc3ccc(F)cc3)cc2-c2c(cnn2C)S1(=O)=O`, the “%Inh” value in assay [1] is on record as 0%; in [2] it was 38%; in assay [3], 35%; in [4], 0%; in [5], 2%; in [6] it was 0%. For the same compound, the “%Inh” value in assay [7] stood at 0%; in [8] it was 2%; in [9], 0%; in assay [10], 0%.

With `COc1ccc(COc2cc(-n3cnc4ccccc43)sc2C(N)=O)cc1` [GSK1024304], the “%Inh” value in [1] is listed as 0%; in assay [2] it was 51%; in assay [3], 8%; in assay [4] it was 3%; in [5] it was 0%; in assay [6], 0%. Besides, the “%Inh” value is on record as 0% in assay [7], 19% in assay [8], 4% in assay [9] and 0% in assay [10].

`O=C(NCCNc1ccnc(Nc2ccc(F)cc2)n1)c1cc2ccccc2s1` [GSK1379874]: the “%Inh” value is listed as 0% in [1]; 0% in assay [2]; 0% in assay [3]; 7% in assay [4]; 0% in assay [5]; 0% in assay [6]. Besides, the “%Inh” value in [7] stood at 4%; in assay [8], 38%; in [9], 11%; in [10], 0%.

For the compound `COc1cc2c(cc1OC[C@@H](O)CO)ncc1c3ccc(C#N)cc3[nH]c21`, the “%Inh” value in assay [1] is 0%; in [2], 64%; in assay [3], 36%; in [4] it was 0%; in assay [5], 0%; in assay [6] it was 98.8%. In addition, the “%Inh” value in assay [7] is on record as 90%; in assay [8], 66%; in assay [9], 0%; in [10], 3%.

Take `O=C(Nc1n[nH]c2cc(-c3cccc(F)c3)ccc12)C1CC1` [SB-735464]: the “%Inh” value in [1] was 0%; in [2], 72%; in [3], 9%; in assay [4], 0%; in assay [5], 0%; in assay [6], 4%. For the same compound, the “%Inh” value in assay [7] turned out to be 2%; in [8], 38%; in assay [9], 7%; in assay [10], 0%.

As to `CN(C1=C(c2ccccc2)C(=O)NC1=O)c1ccccc1` [SB-334860], the “%Inh” value in assay [1] was found to be 6%; in assay [2] it was 4%; in [3], 7%; in assay [4], 18%; in [5], 20%; in assay [6] it was 18%. Moreover, the “%Inh” value turned out to be 0% in [7], 0% in assay [8], 31% in assay [9] and 11% in [10].

In the case of `Cc1nnc(-c2ccc(C)c(-c3ccc(C(=O)Nc4ccc(NS(C)(=O)=O)cc4)cc3)c2)o1` [GW702865], the “%Inh” value in [1] came to 4%; in [2] it was 0%; in [3] it was 0%; in [4] it was 3%; in assay [5] it was 0%; in assay [6], 23%. Besides, the “%Inh” value is given as 0% in assay [7], 26% in assay [8], 7% in assay [9] and 15% in assay [10].

As to `NS(=O)(=O)CCc1cccc(Nc2nccc(-c3c(-c4cccc(NC(=O)c5c(F)cccc5F)c4)nn4ccccc34)n2)c1` [GSK336735], the “%Inh” value in assay [1] is reported as 2%; in [2] it was 85%; in assay [3], 100%; in assay [4], 89%; in assay [5] it was 48%; in assay [6], 0%. The “%Inh” value in assay [7] amounted to 19%; in assay [8], 11%; in assay [9] it was 56%; in assay [10], 28%.

As to `COc1ccc(CNC(=O)NC2CCN(c3ccnc(Nc4ccc(OC)cc4)n3)C2)cc1` (stereo not drawn) [GSK1379727], the “%Inh” value in assay [1] is 0%; in [2], 0%; in assay [3], 0%; in assay [4], 12%; in assay [5], 0%; in assay [6], 0%. The “%Inh” value stood at 0% in assay [7], 47% in [8], 0% in assay [9] and 13% in [10].

As for `Cc1ccc(C(=O)NCC(N)=O)cc1-n1c(C)cc(OCc2ccc(F)cc2F)c(Br)c1=O`, the “%Inh” value in assay [1] amounted to 0%; in assay [2] it was 0%; in [3], 0%; in [4] it was 15%; in [5], 14%; in assay [6], 0%. Also, the “%Inh” value in [7] turned out to be 0%; in [8], 0%; in assay [9], 0%; in [10], 26%.

Consider `Fc1ccc(-c2ncn(CCCN3CCOCC3)c2-c2cccnc2)cc1` [SB-211743], for which the “%Inh” value in assay [1] was determined as 0%; in [2], 13%; in [3] it was 14%; in [4], 0%; in [5], 0%; in assay [6], 0%. Moreover, the “%Inh” value is listed as 0% in assay [7], 0% in assay [8], 3% in [9] and 0% in [10].

As for `CN(C(=O)c1ccc(-c2cc(-c3c[nH]nc3-c3ccccn3)ccn2)cc1)C1CCOCC1` [GW810083], the “%Inh” value in assay [1] is 0%; in assay [2], 23%; in assay [3] it was 0%; in [4] it was 0%; in [5], 0%; in assay [6] it was 38%. Further, the “%Inh” value in assay [7] is listed as 41%; in assay [8], 17%; in assay [9], 0%; in assay [10], 0%.

Regarding `Cl.Oc1cccc(Nc2ccnc3cc(-c4ccncc4)ccc23)c1` [GW494601], the “%Inh” value in assay [1] is listed as 9%; in [2], 86%; in assay [3] it was 72%; in [4], 16%; in assay [5], 33%; in assay [6], 68%. Besides, the “%Inh” value in assay [7] amounted to 11%; in [8], 25%; in assay [9], 0%; in assay [10], 0%.

Consider `O=C(NOCC1CC1)c1ccc(F)c(F)c1Nc1ccc(I)cc1Cl`, for which the “%Inh” value in [1] is given as 0%; in assay [2] it was 2%; in assay [3] it was 26%; in [4], 0%; in assay [5], 0%; in assay [6], 0%. Further, the “%Inh” value in [7], in assay [8], in assay [9] and in assay [10] was 0% in each case.

As to `O=C1NC(=O)C(N2CCc3ccccc32)=C1c1cccc(Cl)c1` [SB-408010], the “%Inh” value is on record as 0% in assay [1]; 0% in assay [2]; 0% in [3]; 0% in assay [4]; 0% in assay [5]; 12% in [6]. Further, the “%Inh” value in assay [7] worked out at 0%; in assay [8] it was 0%; in [9], 21%; in assay [10], 22%.

Take `NCCNS(=O)(=O)c1ccc(-c2ccnc3[nH]ccc23)cc1` [GSK977617]: the “%Inh” value was 37% and 34% in [1] (1 µM); 61% and 55% in assay [2] (1 µM); 0% in [3]; 4% and 6% in assay [4] (1 µM); 13% and 5% in assay [5] (1 µM); 100% and 97.9% in assay [6] (1 µM). For the same compound, the “%Inh” value in assay [7] (1 µM) is 89% and 82%; in assay [8] (1 µM), 80% and 63%; in [9] it was 0%; in assay [10] (1 µM), 56% and 46%.

On to `O=C1Cc2cc(Nc3nc(NCc4cccc(S(=O)(=O)C(F)(F)F)c4)ncc3C(F)(F)F)ccc2N1`, for which the “%Inh” value in assay [1] is 3%; in assay [2], 0%; in assay [3] it was 0%; in assay [4], 10%; in assay [5] it was 0%; in assay [6], 17%. Moreover, the “%Inh” value in assay [7] worked out at 0%; in assay [8] it was 10%; in assay [9], 0%; in assay [10], 19%.

In the case of `NS(=O)(=O)c1cccc(-c2ccc3nccc(-c4cccc(S(N)(=O)=O)c4)c3c2)c1` [GW867253], the “%Inh” value in assay [1] was 15%; in [2], 16%; in assay [3], 0%; in assay [4], 0%; in [5], 0%; in assay [6], 0%. Further, the “%Inh” value in assay [7], in assay [8], in assay [9] and in [10] was 0% each time.

Consider `COc1cc(Nc2nccc(N3CCC(NC(=O)c4cccc(NC(C)=O)c4)C3)n2)cc(OC)c1OC` (stereo not drawn) [GSK1379754], for which the “%Inh” value turned out to be 0% in [1]; 0% in assay [2]; 0% in assay [3]; 16% in assay [4]; 0% in [5]; 69% in [6]. The “%Inh” value in assay [7] is given as 0%; in [8] it was 22%; in assay [9], 22%; in assay [10], 18%.

Consider `N#Cc1c(N2CCOCC2)sc(-c2ccn[nH]2)c1-c1ccc(Cl)cc1`, for which the “%Inh” value is listed as 0% in assay [1]; 0% in [2]; 0% in [3]; 0% in [4]; 0% in assay [5]; 12% in assay [6]. Further, the “%Inh” value in assay [7] was 6%; in [8] it was 8%; in [9], 0%; in assay [10], 0%.

Take `O=C(c1ccc(-c2cc(-c3c[nH]nc3-c3ccccn3)ccn2)cc1)N1CCOCC1` [GW812171]: the “%Inh” value in [1] is given as 13%; in assay [2], 30%; in assay [3], 0%; in assay [4], 0%; in assay [5], 0%; in assay [6], 0%. Besides, the “%Inh” value in assay [7] was found to be 0%; in assay [8], 0%; in assay [9], 17%; in assay [10], 0%.
